Screening results (PubChem)
Glioma ERSR ind = inducers of ER stress response in human glioma cells | Potency, µM, without a hit: top-dose activation, usual class: activators | 420,000 tested, 0.02% active | U87-MG GRP78 promoter luciferase reporter, 16 h; note: potency is the fitted concentration of half-maximal effect; series mostly up to about 76 µM; % of control where 0% means no effect; nearly all actives have a fitted effect of over 35% in size
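ERSR induction read as luciferase luminescence (Bright-Glo, 10 min at room temperature) in stably transfected human U87-MG glioma cells exposed to compounds for 16 h, using GRP78 as sensor.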
RXFP1 agonist = agonists of human relaxin receptor RXFP1. Q9HBX9. HEK293T-RXFP1 cAMP TR-FRET, 30 min; response scale: percent of porcine relaxin response, buffer zero. Potency, µM (highest dose often 57.5 µM), for the others: at the top dose activation, usual class: activators. 370,000 tested, 0.3% active; note: potency is the fitted concentration of half-maximal effect; % is set by controls: 0 for no effect and ±100 for the full control effect; nearly all actives have a fitted effect of over 60% in size
Target sequence (Q9HBX9 whole entry, looked up): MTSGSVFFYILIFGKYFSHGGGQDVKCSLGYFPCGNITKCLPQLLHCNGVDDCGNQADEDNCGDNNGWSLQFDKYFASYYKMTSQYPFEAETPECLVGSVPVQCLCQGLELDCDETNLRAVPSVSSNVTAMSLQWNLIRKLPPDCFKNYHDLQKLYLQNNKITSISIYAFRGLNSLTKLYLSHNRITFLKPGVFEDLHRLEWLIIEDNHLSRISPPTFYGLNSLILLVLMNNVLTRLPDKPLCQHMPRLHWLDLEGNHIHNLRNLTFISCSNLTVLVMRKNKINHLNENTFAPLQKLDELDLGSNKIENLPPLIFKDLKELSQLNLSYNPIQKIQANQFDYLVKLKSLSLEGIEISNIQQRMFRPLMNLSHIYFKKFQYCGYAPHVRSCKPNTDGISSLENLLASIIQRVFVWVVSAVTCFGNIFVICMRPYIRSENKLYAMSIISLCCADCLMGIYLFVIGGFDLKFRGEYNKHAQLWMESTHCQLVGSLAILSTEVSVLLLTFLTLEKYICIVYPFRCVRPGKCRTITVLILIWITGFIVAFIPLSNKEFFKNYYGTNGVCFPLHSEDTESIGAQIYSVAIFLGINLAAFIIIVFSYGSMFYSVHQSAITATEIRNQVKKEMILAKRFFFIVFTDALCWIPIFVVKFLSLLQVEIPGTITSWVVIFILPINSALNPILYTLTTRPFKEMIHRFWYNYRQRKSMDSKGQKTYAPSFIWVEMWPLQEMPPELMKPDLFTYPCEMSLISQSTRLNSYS
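cAMP rise read by TR-FRET after 30 min, 37C compound exposure (up to 58 uM) in RXFP1-transfected HEK293 cells with Ro 20174 present. EC50 from Hill-equation fits, with 29 nM porcine relaxin as 100% and buffer as basal.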
KCNH2 3.1 inh = blocks the human KCNH2 3.1 channel isoform; activity change, % (tested at about 1.8 µM); AID 720553; 340,000 tested, 0.95% active; U2OS KCNH2 3.1, thallium flux FluxOr; hits give low values;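 active = maximum activity change below -70%; inconclusive = maximum activity change from -70% to -50%; inactive = maximum activity change above -50%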;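 note: thallium influx rate constant from kinetic fluorescence after stimulation buffer; % is set by controls: 0 for no effect and ±100 for the full control effect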
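Virally transduced U2OS (3.1 isoform, 4 h infection in dark at RT) → overnight 37 C → FluxOr + Red40 in HBSS/HEPES, 45 min → stimulation buffer, 2 min kinetic read → rate constant vs DMSO controls.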
RXFP1 antagonist = blocks the human relaxin receptor RXFP1. HEK293-RXFP1, relaxin-stimulated cAMP HTRF, 30 min; hits give low values. Q9HBX9. 350,000 tested, 0.59% active. activity change, negative = inhibition, % at 57.5 µM. AID 1259400;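 active = activity change of -60% or lower, but not beyond a set lower limit; inconclusive = change between -60% and -40%, or beyond the set limit; inactive = change above -40%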; note: % is set by controls: 0 for no effect and ±100 for the full control effect
KCNH2 WT inh = KCNH2 (human, wildtype) channel inhibition. Q12809. U2OS, BacMam KCNH2, thallium flux FluxOr; hits give low values. activity change, % at 1.84 µM. 340,000 tested, 0.37% active. AID 720551;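 active = maximum activity change below -70%; inconclusive = maximum activity change between -70% and -50%; inactive = maximum activity change above -50%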; note: % is set by controls: 0 for no effect and ±100 for the full control effect
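U2OS cells transduced with wild-type KCNH2 virus are loaded with FluxOr dye for 45 min, and thallium flux is measured in kinetic reads before and after stimulation buffer. Rate constants are normalized to DMSO controls.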
PTHR1 ag = agonists of human PTHR1 parathyroid hormone receptor | Q03431 | HEK293 GP2 PTHR1 cells, GloSensor cAMP luminescence, 1 h | Potency, µM (titrated, usually from 115 µM), without a hit: top-dose activation, usual class: activators | 410,000 tested, 0.075% active | AID 743266; note: potency is the fitted concentration of half-maximal effect; nearly all actives have a fitted effect of over 55% in size
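HEK-293-derived GP2 cells expressing PTHR1 and a GloSensor cAMP reporter, 3,000/well, plated overnight, given luciferin plus IBMX (each 0.5 mM as added) for 1 h at 37 °C, then compound for 1 h at 37 °C. Luminescence was read after 15 min at room temperature.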
* = called active by the depositor; i = inactive; u = inconclusive; x = no result given; [ ] = another dose, or the depositor's remark. Rows were chosen to be rich in hits. Some 1.4% of all compounds tested hit in one or more screens of this group. Unless noted, calls come from the whole dose curve; as a rule, active = well fitted curve in the direction sought with a large enough effect; inconclusive = small, poorly fitted or top-dose-only effect, or another doubt; inactive = no such curve, though single readings can be large; an effect the other way counts as inactive or inconclusive.

SMILES	Glioma ERSR ind	RXFP1 agonist	KCNH2 3.1 inh	RXFP1 antagonist	KCNH2 WT inh	PTHR1 ag
CCNc1nc(NC(C)(C)C)nc(SC(C(C)=O)C(C)=O)n1	-6%	1%	1	-18	-2	-16%
COC(=O)c1ccc([C@H]2Nc3ccc(S(=O)(=O)Nc4cccc(C)c4)cc3[C@H]3C=CC[C@H]32)cc1	-4%	3%	x	-70*	x	i
CC(C)(C)NCc1cc(Cl)ccc1OCc1ccccc1F	-4%	0%	1	-28	9	i
CN(C)CCCN(C(=O)CCc1ccccc1)c1nc2ccc(Br)cc2s1	-10%	5%	-87*	u	-36	12%
O=C(NCCOC(=O)C1COc2ccccc2O1)C1COc2ccccc2O1 (stereo unspecified)	-3%	0%	-21	-5	12	i
CCN1CCN(c2ccc(S(=O)(=O)N3CCCCC3)cc2NC(=O)c2cccc(OC(F)F)c2)CC1	-4%	1%	-118*	-20	-84*	i
CCc1ccc(Cc2cnc(NC(=O)C3=NCCN3)s2)cc1	-6%	-3%	-23	-116*	-7	-7%
CCOc1ccc(CN(C)CC(=O)c2c(N)n(Cc3ccccc3)c(=O)n(CC)c2=O)cc1OC	0%	3%	-101*	-14	-117*	i
Cc1nc2ccccc2c(N)c1C(=O)/C=C/c1ccccc1	-13%	-1%	-32	-83*	14	-96%
CCOc1ccc(NC(=O)Nc2cc(C(C)C)ccc2C)cc1	x	0%	x	x	x	x
O=C1C=CC(=O)N1c1ccc2c(c1)Cc1cc(F)ccc1-2	-6%	x	6	-20	2	-17%
CCCCN(C)C(=O)c1nc2ccccn2c1CN1CCN(C/C=C/c2ccccc2)CC1	-2%	0%	-102*	-9	-32	i
N#C/C(=C\c1ccc(OCCN2CCOCC2)cc1)C(=O)Nc1ccccc1F	-4%	-4%	x	-7	-11	i
Cc1cc2cc(C#N)c(SCC(=O)Nc3nonc3C)nc2cc1C	1%	30%	-28	-9	7	-48%
COc1ccc(CC(=O)Nc2nc(-c3ccc(F)c(F)c3)cs2)cc1	0%	-3%	0	-32	0	-34%
COc1ccc(C(=O)Nc2nc3c(s2)CCCC3)cc1Cl	1%	1%	x	-71*	x	-13%
CC(Cc1ccc(Cl)cc1)N1CCC(n2nccc2NC(=O)C2CCCC2)CC1 (stereo unspecified)	-2%	0%	-101*	-9	-21	-14%
O=C(CN1CCC(Cc2ccccc2)CC1)N1CCc2ccccc2C1	-3%	3%	-90*	0	-35	-9%
O=C(Cc1ccc([N+](=O)[O-])cc1)N1CCN(c2ccc([N+](=O)[O-])cc2)CC1	-5%	0%	-91*	15	u	-86%
CCC(CC)NC(=O)Nc1ccccc1C(F)(F)F	2%	1%	-18	12	-112*	-74%
CCOC(=O)CC(=O)Nc1ccn[nH]1	-2%	-2%	21	-1	-3	i
Fc1ccc(-n2cc(CNCCc3ccncc3)c(-c3ccccc3Cl)n2)cc1	0%	-1%	11	0	22	-21%
Cc1ccc(OCC(O)Cn2c(=N)n(Cc3ccccc3)c3ccccc32)cc1 (stereo unspecified)	-15%	0%	-75*	-34	-94*	-96%
O=C(NC(c1ccccc1)c1ccccc1)c1cccc(S(=O)(=O)NCc2ccccc2)c1	-1%	3%	-71*	-5	-28	-20%
CN(C)CC1CCC/C(=C\c2ccc(OC(=O)c3ccc(Cl)cc3)cc2)C1=O (stereo unspecified)	-8%	x	x	-12	15	i
SMILES	Glioma ERSR ind	RXFP1 agonist	KCNH2 3.1 inh	RXFP1 antagonist	KCNH2 WT inh	PTHR1 ag
Cc1cc(C)n(CCCN2CCC(C(=O)Nc3cccc(-c4cccc(F)c4)c3)CC2)n1	-4%	2%	-102*	-19	-105*	10%
COc1ccc(CN2CCN(c3ncnc4scc(-c5ccc(F)cc5)c34)CC2)cc1	0%	-1%	-97*	-61*	u	-2%
COc1ccc(/C=C/C(=O)NCC(=O)N/N=C(\C)Cc2ccccc2)cc1	-3%	3%	-8	-11	4	-28%
COc1ccc(Cn2c(CCC(=O)O)nc3cccnc32)cc1	-5%	4%	-72*	18	-4	i
CN(C)CCCNC(=O)/C(=C\C=C\c1ccccc1)NC(=O)c1ccc([N+](=O)[O-])cc1	-3%	-1%	-99*	u	-72*	-24%
CCc1cc(SC#N)cc(C)c1NC(=O)CCl	-15%	0%	-26	-4	4	i
O=C(Nc1cccc(-c2cccc(F)c2)c1)C1CCN(Cc2ccc(CO)o2)CC1	-7%	-2%	-13	-9	8	i
CCCOc1ccc(C2NC(=S)NC(C)=C2C(=O)c2ccccc2)cc1OC (stereo unspecified)	8%	-1%	-112*	-8	-6	-23%
CCOC(=O)C1(Cc2ccc(Cl)cc2)CCN(CCCn2cccn2)CC1	2%	0%	-119*	9	-45	-20%
O=C(NCc1ccncc1)c1ccc2nc(Cc3ccccc3F)oc2c1	0%	-1%	8	-2	-8	-28%
O=C(NC1CC(=O)N(c2ccccc2)C1)C1CCCCC1 (stereo unspecified)	-3%	1%	x	-1	x	-39%
CCOc1ccc(NC(=O)c2nc(S(=O)(=O)Cc3ccccc3C)ncc2Cl)cc1	-11%	x	x	x	x	x
COc1ccc(C(OCC(O)CNCCc2ccc(S(N)(=O)=O)cc2)c2ccc(OC)cc2)cc1 (stereo unspecified)	5%	6%	u	-22	-25	i
Cc1ccc(S(=O)(=O)NCc2ccc(C(=O)NCCCN3CCC(Cc4ccccc4)CC3)cc2)cc1	-2%	0%	-81*	-7	6	i
